{
  "source": "the supplement of paper PMC7866885",
  "about": "“A novel bicyclic 2,4-diaminopyrimidine inhibitor of Streptococcus suis dihydrofolate reductase” (PeerJ, 2021)",
  "note": "± gives the standard deviation.",
  "data": [
    {"test_system": "Streptococcus suis P1/7", "test": "percent growth relative to DMSO control; higher = less growth inhibition", "conditions": "10 µM; incubation time 18 h", "method": "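CLSI broth microdilution: 5x10^4 CFU of Streptococcus suis (strain P1/7 or HE06) incubated with 10 µM Pathogen Box compound in cation-adjusted Mueller Hinton broth, 37 °C, 5% CO2, 18 h. Growth read as OD600 and expressed as percent of the DMSO-treated control (100%); mean ± SD of three independent experiments.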", "units": {"percent growth": "%"}, "values": [
      {"smiles": "Cc1cc(C(=O)Nc2ccc(-c3ccccc3)cc2)no1", "percent growth": "118 ± 42"},
      {"smiles": "FC(F)(F)c1cc(NCCc2ccccc2)nc(-c2ccccn2)n1", "percent growth": "9.89 ± 17"},
      {"smiles": "N=C(N)c1ccc(OCCCCCOc2ccc(C(=N)N)cc2)cc1", "percent growth": "37.1 ± 32"},
      {"smiles": "N=C(N)Nc1ccc(-c2ccc(-c3ccc(N=C(N)N)c(Cl)c3)o2)cc1Cl", "percent growth": "53.1 ± 27"},
      {"smiles": "c1ccc(Oc2ccc(-c3cc(N4CCNCC4)[nH]n3)cc2)cc1", "percent growth": "67.6 ± 28"},
      {"smiles": "Nc1ccc(C(=O)Nc2ccc(-c3nc4ccccc4o3)cc2)cc1", "percent growth": "92.6 ± 17"},
      {"smiles": "Cc1cc(NCC(C)C)c2n[nH]c(-c3ccccc3)c2n1", "percent growth": "122 ± 79"},
      {"smiles": "CNC(=O)c1nn(C)c2c1C(C)(C)Cc1cnc(Nc3ccc(N4CCN(C)CC4)cc3)nc1-2", "percent growth": "92.6 ± 19"},
      {"smiles": "Nc1nccc2ccc(-c3ccc4nccn4c3)cc12", "percent growth": "61.4 ± 20"},
      {"smiles": "CCOC(=O)c1c(NC(=O)c2c(F)c(F)c(F)c(F)c2F)sc(C(N)=O)c1C", "percent growth": "83.2 ± 22"},
      {"smiles": "COc1ccc(Cl)cc1NC(=O)CN(C)C(=O)c1cnn(-c2ccccc2)n1", "percent growth": "80.3 ± 29"},
      {"smiles": "O=C(c1cc2ccccc2o1)N1CCN(Cc2ccc3c(c2)OCO3)CC1", "percent growth": "102 ± 20"},
      {"smiles": "COc1cccc(OCC(=O)c2ccc(Br)cc2)c1", "percent growth": "81.9 ± 9.6"},
      {"smiles": "O=C(NCCc1ccn(-c2ccccc2)n1)C1CCCCC1", "percent growth": "95 ± 23"},
      {"smiles": "CC(Oc1ccccc1)C(=O)Nc1nc(-c2ccccn2)cs1", "note": "(stereo not given)", "percent growth": "2.35 ± 2.4"},
      {"smiles": "C[C@H]1c2cccc(O)c2C(=O)C2=C(O)[C@]3(O)C(=O)C(C(N)=O)=C(O)[C@@H](N(C)C)[C@@H]3[C@@H](O)[C@@H]21", "percent growth": "1.89 ± 3.3"},
      {"smiles": "c1ccc2c(c1)CN(CC1CC1)CC1(CCN(Cc3c[nH]c4cnccc34)CC1)O2", "percent growth": "91.8 ± 5.5"},
      {"smiles": "CS(=O)(=O)c1ccc(C(=O)N(CC2CCCO2)c2nc3ccccc3s2)cc1[N+](=O)[O-]", "note": "(stereo not given)", "percent growth": "108 ± 18"},
      {"smiles": "COc1cccn2c(C(=O)N3CCCCC3)c(C(F)(F)F)nc12", "percent growth": "87 ± 21"},
      {"smiles": "CO[C@@H](C(=O)N1Cc2[nH]nc(NC(=O)c3ccc(N4CCN(C)CC4)cc3)c2C1)c1ccccc1", "percent growth": "86.3 ± 15"},
      {"smiles": "C[C@@H]1[C@H](O)[C@@H](C)/C=C/C=C/C=C/C=C/C=C/C=C/C=C/[C@H](O[C@@H]2O[C@H](C)[C@@H](O)[C@H](N)[C@@H]2O)C[C@@H]2O[C@](O)(C[C@@H](O)C[C@@H](O)[C@H](O)CC[C@@H](O)C[C@@H](O)CC(=O)O[C@H]1C)C[C@H](O)[C@H]2C(=O)O", "percent growth": "92.3 ± 14"},
      {"smiles": "COc1ccc(OC)c(NCc2ccc3nc(N)nc(N)c3c2Cl)c1", "percent growth": "2.34 ± 1.3"},
      {"smiles": "CN1CCN(S(=O)(=O)c2ccc(-c3ccc4c(Nc5ccc6nn[nH]c6c5)ccnc4c3)cc2)CC1", "percent growth": "63 ± 23"},
      {"smiles": "Cc1nc(-c2cccc(NCc3ccccc3)c2)[nH]c1C", "percent growth": "12 ± 5.5"},
      {"smiles": "Brc1c(-c2ccc3c(c2)OCO3)nc2ncccn12", "percent growth": "85.8 ± 20"},
      {"smiles": "CCc1nc2ccc(Cl)cn2c1C(=O)NCc1ccc(N2CCC(c3ccc(OC(F)(F)F)cc3)CC2)cc1", "percent growth": "111 ± 65"},
      {"smiles": "CCn1cnc2c(Nc3cc(F)cc(F)c3)nc(C#N)nc21", "percent growth": "75.3 ± 24"},
      {"smiles": "Nc1ncnc2c1ncn2[C@@H]1O[C@H](COS(=O)(=O)NC(=O)c2ccccc2O)[C@@H](O)[C@H]1O", "percent growth": "78.6 ± 9.8"},
      {"smiles": "Cc1cccc(Cn2ccc(NC(=O)c3ccc4c(c3)OCO4)n2)c1", "percent growth": "102 ± 23"},
      {"smiles": "NC(=O)c1cc(Br)ccc1OCCOc1ccccc1", "percent growth": "73.4 ± 29"},
      {"smiles": "Clc1ccc(-n2cc(COc3ccnc4ccccc34)nn2)cc1", "percent growth": "77.9 ± 13"},
      {"smiles": "CC(=O)N1CCc2cc3nc(C)cc(C)c3cc21", "percent growth": "91.7 ± 27"},
      {"smiles": "CN1CCCN(C(c2ccccc2)c2ccc(Cl)cc2)CC1", "note": "(stereo not given)", "percent growth": "85.4 ± 14"},
      {"smiles": "Cc1cccc(-c2nc(Nc3ccncn3)c3sccc3n2)n1", "percent growth": "0.888 ± 0.29"},
      {"smiles": "COc1ccc(CN2CCOc3ccc(C(C)(O)CN(C)C)cc3C2)cc1C", "note": "(stereo not given)", "percent growth": "101 ± 27"},
      {"smiles": "COc1ccc2nccc(NC(=O)C3CCN(CCc4ccc(Cl)cc4)CC3)c2n1", "percent growth": "28.6 ± 47"},
      {"smiles": "CN(C)CCNC(=O)N1CCCN(c2ncnc3cc(-c4ccccc4)sc23)CC1", "percent growth": "72.1 ± 3.5"},
      {"smiles": "Cc1cc2ccccc2n1CC(=O)N1CC(C(=O)N2CCCCC2)Oc2ccccc21", "note": "(stereo not given)", "percent growth": "102 ± 19"},
      {"smiles": "COc1ccc(C2=NN(C3CCCCCC3)C(=O)C2(C)C)cc1OCCCCOc1ccc(-c2nn[nH]n2)cc1", "percent growth": "16.3 ± 27"},
      {"smiles": "Cc1ccc(S(=O)(=O)n2cc(-c3ccnc(N)c3)c3cc(Br)cnc32)cc1", "percent growth": "61.5 ± 15"}
    ]}
  ]
}
